FECH inh = blocks human mitochondrial ferrochelatase activity; calls only at 10 µM (by protocol); purified FECH, Ni-mesoporphyrin absorbance 550 nm; P22830; 20,000 tested, 3.3% active;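 active = enzyme reaction rate more than 3 SD below the solvent-only control wells on the same plate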;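 note: lower slope than DMSO wells means FECH inhibition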
Target sequence (P22830 whole entry, looked up): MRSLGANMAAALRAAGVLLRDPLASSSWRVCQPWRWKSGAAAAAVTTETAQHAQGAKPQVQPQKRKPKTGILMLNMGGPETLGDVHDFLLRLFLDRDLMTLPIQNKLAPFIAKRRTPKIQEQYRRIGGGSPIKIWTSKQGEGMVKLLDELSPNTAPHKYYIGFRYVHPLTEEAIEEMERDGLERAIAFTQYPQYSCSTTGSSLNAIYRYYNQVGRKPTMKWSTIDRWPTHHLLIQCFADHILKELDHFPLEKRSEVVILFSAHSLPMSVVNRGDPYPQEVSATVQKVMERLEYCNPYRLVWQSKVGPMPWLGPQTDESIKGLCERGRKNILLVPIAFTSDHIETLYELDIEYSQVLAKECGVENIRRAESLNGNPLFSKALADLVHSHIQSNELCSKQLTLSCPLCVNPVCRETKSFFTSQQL
Active calls of the source: *; i = inactive; + = active, no number. This is one part of a sample in which hits are shown more often than they occur.

SMILES	FECH inh
OCCN1CCN(c2nc(Nc3ccc(Cl)cc3)c3cnn(-c4ccccc4)c3n2)CC1	+
Cc1cc(C)n2nc(CN(C(=O)C3CCCCC3)c3ccc(Cl)cc3)nc2n1	+
CCOc1ccccc1NC(=O)CN1CCN(Cc2ccccc2C)S1(=O)=O	+
CCN(CC)c1ncc(NS(=O)(=O)c2ccc(OC)c(OC)c2)cc1C(=O)O	i
CCc1ccc(-n2c(CN3CCN(S(=O)(=O)c4ccc(CC)cc4)CC3)nc3cccnc32)cc1	+
Cc1cnc(NCCNC(=O)c2cccnc2)nc1N(C)C	+
COc1ccc(Cl)cc1-n1cnc(CCNC(C)=O)c1	i
COc1ccccc1N(Cc1nc2nc(C)cc(C)n2n1)C(=O)c1cccc([N+](=O)[O-])c1	i
O=S(=O)(NCCn1c(C(F)(F)F)nc2cccnc21)c1ccc(F)cc1	i
CCOc1ccc(NC(=O)CN2CCCN(Cc3ccc(OC)cc3)S2(=O)=O)cc1	i
CCC(NC(=O)c1cccc(C(F)(F)F)c1C)C1=CCN(C)CC1 (centres undefined)	i
O=C(Nc1nc2n(n1)C(c1c(F)cccc1Cl)C=C(c1ccccc1)N2)c1ccccc1 (centres undefined)	+
Cc1nc2nc(-c3ccccc3)nn2c(Sc2ccccc2NC(=O)Cc2cccs2)c1C	i
O=C(NC1CCOCC1)C1CCCN(C2CCN(Cc3cccnc3)CC2)C1 (centres undefined)	i
COc1ccc(Nc2cc(C)nc(Nc3ccc(NC(C)=O)cc3)n2)cc1	i
Cc1ccc(NCc2cc(=O)n3[nH]c(NCc4ccc(F)cc4)nc3n2)cc1Cl	i
COc1ccc(S(N)(=O)=O)cc1-c1noc(C(C)(C)C)n1	i
CSc1nc(Nc2cccc(F)c2)c(C#N)c(-c2ccc(C)cc2)n1	i
Cc1ccc(CC(=O)NCCn2c(CCc3ccccc3)nc3cccnc32)cc1	i
Cc1ccc(-c2ncc3c(=O)n(Cc4cccc(C)c4)c(=O)n(C)c3n2)cc1	i
COCCn1c(CNS(=O)(=O)c2ccc(C(C)C)cc2)nc2cccnc21	i
COc1ccccc1NC(=O)CN1CCN(Cc2ccc(F)cc2Cl)S1(=O)=O	i
COc1ccccc1N(Cc1nc2nc(C)cc(C)n2n1)S(=O)(=O)c1ccccc1	i
O=C(CCN1CCCCO1)NCCc1nc(C(=O)O)cs1	i
O=C(NCc1ccccc1F)c1cccn1-c1nnc(N2CCCCC2)s1	+
SMILES	FECH inh
Cc1ccc(C)c(NC(=O)CN2CCN(Cc3ccc(F)cc3)S2(=O)=O)c1	i
CCOc1ccc2nc(NC(=O)C3CCN(c4ncnc5c4nc4n5CCCCC4)CC3)sc2c1	i
O=c1ccc(-c2ccc(Cl)c(S(=O)(=O)N(Cc3ccccc3)Cc3ccccc3)c2)n[nH]1	i
Cc1cccc(OCCN2CCCCC2CO)c1C (centres undefined)	+
Cc1cc(-n2c(SCC(=O)O)nnc2-c2sccc2C)n(C)n1	i
Cc1ccc(NCc2nc3nc(C)c(Cc4ccc(Cl)cc4)c(=O)n3[nH]2)cc1	i
CCCC(=O)Nc1nc2n(n1)C(c1c(F)cccc1Cl)C=C(c1ccc(Cl)cc1)N2 (centres undefined)	i
NS(=O)(=O)c1ccc(CCNC(=O)CN2CCSc3ccccc32)cc1	i
O=S(=O)(NCCc1csc(-c2ccncc2)n1)NCc1ccccc1	+
CCOc1ccccc1-c1nc(CSc2nc(C)c(C)c(=O)[nH]2)c(C)o1	i
Cc1ccc(NC(=O)CN2c3ccc(Br)cc3-c3ccccc3S2(=O)=O)cc1C	+
COc1ccc(-c2ccc(-n3cccc3)nc2)c(OC)c1OC	i
OCCN1CCN(c2nc(Nc3ccc(F)cc3)c3cnn(-c4ccccc4)c3n2)CC1	i
CCCc1cc(CN(C)Cc2ccoc2)[nH]n1	i
Cc1n[nH]c(C)c1CCCN(C)C(=O)CC1C(=O)NCCN1C1CCCC1 (centres undefined)	i
CC(C)CN(CC(C)C)c1ncc(NS(=O)(=O)c2ccc(F)cc2)cc1C(=O)O	i
Cc1cccc(CN2CCCN(CC(=O)Nc3ccc(C)cc3C)S2(=O)=O)c1	+
CCOc1ccc(NC(=O)CN2CCCN(Cc3cccc(Cl)c3)S2(=O)=O)cc1	+
CCOc1ccc(S(=O)(=O)N2CCC(n3c(Cc4ccccc4)nc4cccnc43)CC2)cc1	i
CCCOCCN1CCC2(CC1)c1ccccc1CC2O (centres undefined)	i
CCCn1nc(C)c(Cn2cnc(-c3ccccc3)c2C2CCOC2)c1C (centres undefined)	i
CCc1cc(Sc2ccccc2NC(=O)Cc2ccc(Cl)cc2)n2nc(C)nc2n1	i
Cc1ccc2[nH]cc(-c3cnc(N)c(C)c3)c2c1	i
Cc1ccc(Cl)cc1NCc1cc(=O)n2[nH]c(NCc3ccc(F)cc3)nc2n1	i
Cc1cc(C)n2nc(CN(C(=O)Cc3ccccc3)c3ccc(Cl)cc3)nc2n1	i
SMILES	FECH inh
CC(CNc1c(-c2ccc3c(c2)CCCC3)c(=O)c1=O)c1ccccc1 (centres undefined)	i
COc1ccc(N2C(=O)CCS2(=O)=O)cc1S(=O)(=O)Nc1ccccc1C(N)=O	i
O=C(Nc1nc2n(n1)C(c1c(F)cccc1Cl)C=C(c1ccc(Cl)cc1)N2)c1cccnc1 (centres undefined)	+
COCc1nc2cccnc2n1C1CCN(S(=O)(=O)c2cc(OC)ccc2OC)CC1	i
C=CC[C@@H]1CC=C[C@@H](C)N1C(=O)c1ccc(NC(=O)c2ccco2)c(C)c1	i
COc1ccc(-c2c(Nc3ccccc3)oc3c2c(=O)n(C)c(=O)n3C)cc1	i
CCc1ccc(NC(=O)CN2CCCN(Cc3ccc(Cl)cc3)S2(=O)=O)cc1	i
Cc1cnc(CN(C)CC(=O)Nc2cccc(F)c2C)[nH]1	+
CC(CCc1ccccc1)NC(=O)CN1c2ccc(Br)cc2-c2ccccc2S1(=O)=O (centres undefined)	i
COC(=O)[C@H]1C[C@@H](O)CCN1C(=O)c1nn(C)c2ccc(C)cc12	i
Cc1cc(C)n2nc(CN(C(=O)C3CCCCC3)c3cccc(Cl)c3)nc2n1	i
CO[C@H]1CN(c2noc(-c3ccccc3)n2)CC[C@H]1N	i
CC(C)(NC(=O)c1cccs1)C(=O)NCc1cnn2ccccc12	i
Cc1ccc(Cl)c(OCCN2CCC(C(O)c3cccnc3)CC2)c1 (centres undefined)	i
Cc1ccc2[nH]c(CN(C)Cc3nc(-c4cccnc4)no3)nc2c1C	+
Cc1cc(Sc2ccccc2NC(=O)c2ccc(Cl)cc2)n2nc(-c3ccccc3)nc2n1	i
CCOc1ccc(-c2ccnc(CC3CCN(C)CC3)n2)cc1C(=O)O	i
Cc1ccc(-n2c(CN3CCN(S(=O)(=O)c4ccccc4C)CC3)nc3cccnc32)cc1	i
CCc1ccc(-n2c(CN3CCN(S(=O)(=O)c4ccc(C)c(C)c4)CC3)nc3cccnc32)cc1	i
COc1ccccc1NC(=O)Nc1nc(CC(=O)Nc2ccc(C)c(Cl)c2)cs1	i
O=C(CC1CCN(S(=O)(=O)c2ccccc2)CC1)NCCN1CCCCCC1	i
CO[C@H]1CN(c2nc(-c3ccccc3)ccc2C(=O)O)CC[C@H]1N	i
CCc1ncc(C(=O)NCc2cc3c(nc2OC)CN(CC)C3=O)cn1	i
Cc1cc(NC(=O)CN2C(=O)CN(C)C(=O)c3ccccc32)ccc1Br	i
COc1ccc(N2CCN(CCCNC(=O)c3cccn3-c3nnc(N4CCCCC4)s3)CC2)cc1	i
